Data: PubChem BioAssay AID1159580 (chemical genetic matrix, 2015)
In all, about 5,500 compounds went through this assay and about 2,000 (36%) were called active. About 18% were inconclusive and are not listed. Rule as the data show it: active = normalized growth mostly below about 0.91 (no sharp cut-off); inconclusive = no clear call, values can overlap the other calls; inactive = mostly above about 0.92. Some of the results follow.

Assay: chemical genetic growth profiling, strain panel (AID 1159580);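 also: tested at 20 µM; growth read once vehicle control cultures reached saturation at 30 °C; 1 = growth at the plate median or of vehicle wells; lower values mean less growth of the strain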
Settings: growth OD
[1] = S. cerevisiae deletion strains, locus YCL061C, strain MRC1, stronger effect = lower value
[2] = S. cerevisiae deletion strains, locus YJL187C, strain SWE1, stronger effect = lower value
[3] = S. cerevisiae deletion strains, locus YAL013W, strain DEP1, stronger effect = lower value
[4] = S. cerevisiae deletion strains, locus YBR229C, strain ROT2, stronger effect = lower value
[5] = S. cerevisiae deletion strains, locus YDL101C, strain DUN1, stronger effect = lower value
[6] = S. cerevisiae deletion strains, locus YDR150W, strain NUM1, stronger effect = lower value
[7] = S. cerevisiae deletion strains, locus YEL061C, strain CIN8, stronger effect = lower value
[8] = S. cerevisiae deletion strains, locus YGR078C, strain PAC10, stronger effect = lower value
[9] = S. cerevisiae deletion strains, locus YHR030C, strain SLT2, stronger effect = lower value
[10] = S. cerevisiae deletion strains, locus YHR087W, strain rtc3, stronger effect = lower value
[11] = S. cerevisiae deletion strains, locus YJR043C, strain POL32, stronger effect = lower value
[12] = S. cerevisiae deletion strains, locus YJR075W, strain HOC1, stronger effect = lower value
[13] = S. cerevisiae deletion strains, locus YKL190W, strain CNB1, stronger effect = lower value
[14] = S. cerevisiae deletion strains, locus YLR039C, strain RIC1, stronger effect = lower value
[15] = S. cerevisiae deletion strains, locus YLR058C, strain SHM2 (second series), stronger effect = lower value
[16] = S. cerevisiae deletion strains, locus YLR085C, strain ARP6, stronger effect = lower value
[17] = S. cerevisiae deletion strains, locus YLR262C, strain YPT6, stronger effect = lower value
[18] = S. cerevisiae deletion strains, locus YML094W, strain GIM5, stronger effect = lower value
[19] = S. cerevisiae deletion strains, locus YMR219W, strain ESC1, stronger effect = lower value
[20] = S. cerevisiae deletion strains, locus YMR263W, strain SAP30, stronger effect = lower value
[21] = S. cerevisiae deletion strains, locus YNL153C, strain GIM3, stronger effect = lower value
[22] = S. cerevisiae deletion strains, locus YNL298W, strain CLA4 (second series), stronger effect = lower value
[23] = S. cerevisiae deletion strains, locus YNL322C, strain KRE1, stronger effect = lower value
[24] = S. cerevisiae deletion strains, locus YNR030W, strain Alg12, stronger effect = lower value
[25] = S. cerevisiae deletion strains, locus YOL006C, strain TOP1, stronger effect = lower value
[26] = S. cerevisiae deletion strains, locus YPL055C, strain LGE1, stronger effect = lower value
[27] = S. cerevisiae deletion strains, locus YPL241C, strain CIN2, stronger effect = lower value
[28] = S. cerevisiae deletion strains, locus YPR135W, strain CTF4, stronger effect = lower value
[29] = S. cerevisiae strains, strain wild type, stronger effect = lower value

Measured: normalized growth

Cc1ccc(-c2nc3ccc(C)cn3c2CC(=O)N(C)C)cc1
inactive: S. cerevisiae deletion strains, locus YAL021C, strain ccr4, stronger effect = lower value 1.06 | S. cerevisiae deletion strains, locus YAL026C, strain drs2, stronger effect = lower value 1.01 | S. cerevisiae deletion strains, locus YAL030W, strain snc1, stronger effect = lower value 1.02 | S. cerevisiae deletion strains, locus YBL061C, strain skt5, stronger effect = lower value 0.998 | S. cerevisiae deletion strains, locus YBR009C, strain hhf1, stronger effect = lower value 1.02 | S. cerevisiae deletion strains, locus YBR023C, strain chs3, stronger effect = lower value 0.989 | S. cerevisiae deletion strains, locus YBR171W, strain sec66, stronger effect = lower value 1.04 | S. cerevisiae deletion strains, locus YBR231C, strain swc5, stronger effect = lower value 0.966 | S. cerevisiae deletion strains, locus YBR279W, strain paf1, stronger effect = lower value 0.993 | S. cerevisiae deletion strains, locus YCL011C, strain gbp2, stronger effect = lower value 1.01 | S. cerevisiae deletion strains, locus YCL016C, strain dcc1, stronger effect = lower value 0.987 | [1] 1.02 | S. cerevisiae deletion strains, locus YCL069W, strain vba3, stronger effect = lower value 1.02 | S. cerevisiae deletion strains, locus YCR088W, strain abp1, stronger effect = lower value 1.03 | S. cerevisiae deletion strains, locus YDL005C, strain med2, stronger effect = lower value 1.01 | S. cerevisiae deletion strains, locus YDL040C, strain nat1, stronger effect = lower value 1 | S. cerevisiae deletion strains, locus YDR001C, strain nth1, stronger effect = lower value 1.02 | S. cerevisiae deletion strains, locus YDR069C, strain doa4, stronger effect = lower value 1.01 | S. cerevisiae deletion strains, locus YDR137W, strain rgp1, stronger effect = lower value 1.05 | S. cerevisiae deletion strains, locus YDR159W, strain sac3, stronger effect = lower value 0.96 | S. cerevisiae deletion strains, locus YDR195W, strain ref2 1 | S. cerevisiae deletion strains, locus YDR297W, strain sur2, stronger effect = lower value 1 | S. cerevisiae deletion strains, locus YDR334W, strain swr1, stronger effect = lower value 1.02 | S. cerevisiae deletion strains, locus YDR335W, strain msn5, stronger effect = lower value 0.991 | S. cerevisiae deletion strains, locus YDR392W, strain spt3, stronger effect = lower value 0.939 | S. cerevisiae deletion strains, locus YEL003W, strain gim4, stronger effect = lower value 1.01 | S. cerevisiae deletion strains, locus YEL037C, strain rad23, stronger effect = lower value 1.01 | S. cerevisiae deletion strains, locus YEL061C, strain CIN8 (second series), stronger effect = lower value 1.01 | S. cerevisiae deletion strains, locus YER015W, strain faa2, stronger effect = lower value 1.02 | S. cerevisiae deletion strains, locus YER016W, strain bim1, stronger effect = lower value 1.01 | S. cerevisiae deletion strains, locus YER111C, strain swi4, stronger effect = lower value 1.03 | S. cerevisiae deletion strains, locus YER155C, strain BEM2 (second series), stronger effect = lower value 0.998 | S. cerevisiae deletion strains, locus YFR010W, strain ubp6, stronger effect = lower value 1.02 | S. cerevisiae deletion strains, locus YGL167C, strain pmr1, stronger effect = lower value 0.996 | S. cerevisiae deletion strains, locus YGL173C, strain kem1, stronger effect = lower value 1.01 | S. cerevisiae deletion strains, locus YGL227W, strain vid30, stronger effect = lower value 1.01 | S. cerevisiae deletion strains, locus YGL240W, strain doc1, stronger effect = lower value 1.09 | S. cerevisiae deletion strains, locus YGL253W, strain hxk2, stronger effect = lower value 0.999 | S. cerevisiae deletion strains, locus YHR013C, strain ard1, stronger effect = lower value 1.06 | S. cerevisiae deletion strains, locus YHR027C, strain rpn1, stronger effect = lower value 0.981 | S. cerevisiae deletion strains, locus YHR142W, strain chs7, stronger effect = lower value 1.03 | S. cerevisiae deletion strains, locus YJL092W, strain hpr5, stronger effect = lower value 1.02 | S. cerevisiae deletion strains, locus YJL095W, strain BCK1 (second series), stronger effect = lower value 1.01 | S. cerevisiae deletion strains, locus YJL115W, strain asf1, stronger effect = lower value 1.02 | S. cerevisiae deletion strains, locus YJL129C, strain trk1, stronger effect = lower value 1 | S. cerevisiae deletion strains, locus YJL154C, strain vps35, stronger effect = lower value 1.02 | S. cerevisiae deletion strains, locus YJL164C, strain tpk1, stronger effect = lower value 1.01 | S. cerevisiae deletion strains, locus YJL166W, strain qcr8, stronger effect = lower value 1.03 | [2] 1.01 | S. cerevisiae deletion strains, locus YKL160W, strain elf1, stronger effect = lower value 0.997 | S. cerevisiae deletion strains, locus YKR026C, strain gcn3, stronger effect = lower value 1.02 | S. cerevisiae deletion strains, locus YKR091W, strain srl3, stronger effect = lower value 1.03 | S. cerevisiae deletion strains, locus YLL001W, strain dnm1, stronger effect = lower value 0.988 | S. cerevisiae deletion strains, locus YLL026W, stronger effect = lower value 0.999 | S. cerevisiae deletion strains, locus YLL041C, strain sdh2, stronger effect = lower value 1.01 | S. cerevisiae deletion strains, locus YLR027C, strain aat2, stronger effect = lower value 1.02 | S. cerevisiae deletion strains, locus YLR221C, strain rsa3, stronger effect = lower value 0.974 | S. cerevisiae deletion strains, locus YLR258W, strain gsy2, stronger effect = lower value 1.03 | S. cerevisiae deletion strains, locus YLR262C, strain YPT6 (second series), stronger effect = lower value 1.01 | S. cerevisiae deletion strains, locus YLR320W, strain mms22, stronger effect = lower value 0.991 | S. cerevisiae deletion strains, locus YLR342W, strain FKS1, stronger effect = lower value 0.987 | S. cerevisiae deletion strains, locus YLR357W, strain rsc2, stronger effect = lower value 1.01 | S. cerevisiae deletion strains, locus YLR370C, strain arc18, stronger effect = lower value 0.978 | S. cerevisiae deletion strains, locus YLR384C, strain iki3, stronger effect = lower value 0.975 | S. cerevisiae deletion strains, locus YML120C, strain ndi1, stronger effect = lower value 0.984 | S. cerevisiae deletion strains, locus YMR058W, strain fet3, stronger effect = lower value 1.02 | S. cerevisiae deletion strains, locus YMR125W, strain sto1, stronger effect = lower value 1.03 | S. cerevisiae deletion strains, locus YMR129W, stronger effect = lower value 0.978 | S. cerevisiae deletion strains, locus YMR205C, strain PFK2, stronger effect = lower value 1 | S. cerevisiae deletion strains, locus YMR231W, strain pep5, stronger effect = lower value 1.02 | S. cerevisiae deletion strains, locus YNL071W, strain lat1, stronger effect = lower value 1.03 | S. cerevisiae deletion strains, locus YNL209W, strain ssb2, stronger effect = lower value 0.995 | S. cerevisiae deletion strains, locus YNL248C, strain rpa49, stronger effect = lower value 1.02 | S. cerevisiae deletion strains, locus YNL322C, strain KRE1 (second series), stronger effect = lower value 1.03 | S. cerevisiae deletion strains, locus YNR049C, strain mso1, stronger effect = lower value 0.986 | S. cerevisiae deletion strains, locus YOR001W, strain rrp6, stronger effect = lower value 0.951 | S. cerevisiae deletion strains, locus YOR070C, strain gyp1, stronger effect = lower value 0.988 | S. cerevisiae deletion strains, locus YOR080W, strain dia2, stronger effect = lower value 0.998 | S. cerevisiae deletion strains, locus YOR083W, strain WHI5, stronger effect = lower value 0.969 | S. cerevisiae deletion strains, locus YOR106W, strain vam3, stronger effect = lower value 1.08 | S. cerevisiae deletion strains, locus YOR265W, strain rbl2, stronger effect = lower value 0.969 | S. cerevisiae deletion strains, locus YOR270C, strain vph1, stronger effect = lower value 1.07 | S. cerevisiae deletion strains, locus YOR290C, strain snf2, stronger effect = lower value 1.03 | S. cerevisiae deletion strains, locus YPL051W, strain arl3, stronger effect = lower value 1.02 | S. cerevisiae deletion strains, locus YPL078C, strain atp4, stronger effect = lower value 1.03 | S. cerevisiae deletion strains, locus YPL106C, strain sse1, stronger effect = lower value 1.12 | S. cerevisiae deletion strains, locus YPL240C, strain hsp82, stronger effect = lower value 0.982

COc1cc([N+](=O)[O-])c(OC)cc1SCC(=O)NNC(=O)c1cc(OC)c(OC)c(OC)c1
inactive: [3] 0.982 | [4] 1.01 | [1] 0.981 | [5] 0.968 | S. cerevisiae deletion strains, locus YDL134C, strain PPH21, stronger effect = lower value 0.991 | [6] 0.942 | [7] 0.941 | [8] 0.978 | S. cerevisiae deletion strains, locus YGR229C, strain SMI1, stronger effect = lower value 1.01 | [9] 0.963 | [10] 1.03 | [2] 1.01 | [11] 0.983 | [12] 1.01 | [13] 0.999 | [14] 0.974 | [15] 0.999 | [16] 0.946 | [17] 1.04 | [18] 1.01 | [19] 1.01 | [20] 0.987 | [21] 0.988 | [22] 0.937 | [23] 0.98 | [24] 0.999 | [25] 0.931 | [26] 1.01 | [27] 0.939 | [28] 0.904 | [29] 1.02

COC(=O)Cc1cc(OC)c(OC)cc1[N+](=O)[O-]
inactive: [3] 1.01 | [4] 0.998 | [1] 1.02 | [5] 1.01 | [6] 1.01 | [7] 0.953 | [8] 1.03 | [9] 1.07 | [2] 0.983 | [11] 1 | [12] 0.997 | [13] 0.978 | [14] 1.16 | [15] 0.991 | [16] 0.982 | [17] 1.15 | [18] 0.997 | [19] 1 | [20] 1 | [21] 1.01 | [22] 0.977 | [23] 1.01 | [24] 0.985 | [25] 0.977 | [26] 0.974 | [27] 1.01 | [28] 1.03 | [29] 0.972
active: [10] 1.1 [resistant]

COc1ccc([N+](=O)[O-])c(OC)c1C(N)=O
inactive: [3] 1.02 | [4] 1.03 | [1] 1.06 | [5] 1.06 | [6] 1.04 | [7] 0.995 | [8] 1.04 | [9] 1.11 | [10] 0.964 | [2] 1.02 | [11] 1.06 | [12] 1.02 | [14] 1.03 | [15] 0.997 | [16] 1.03 | [17] 0.989 | [18] 0.98 | [19] 1.02 | [20] 1.02 | [21] 1.04 | [22] 1.02 | [23] 1.01 | [24] 1.03 | [26] 1.01 | [27] 1.02 | [28] 1.12
